Reference: ChEMBL document CHEMBL1961873, “Compounds: GSK PKIS; Assays: Nanosyn kinase panel” (2012)

Legend:
[1] = target: T1, Aurora kinase A (Homo sapiens) (UniProt O14965); conditions: at 1 µM;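 note: values are mean percent inhibition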
T1 sequence (whole entry): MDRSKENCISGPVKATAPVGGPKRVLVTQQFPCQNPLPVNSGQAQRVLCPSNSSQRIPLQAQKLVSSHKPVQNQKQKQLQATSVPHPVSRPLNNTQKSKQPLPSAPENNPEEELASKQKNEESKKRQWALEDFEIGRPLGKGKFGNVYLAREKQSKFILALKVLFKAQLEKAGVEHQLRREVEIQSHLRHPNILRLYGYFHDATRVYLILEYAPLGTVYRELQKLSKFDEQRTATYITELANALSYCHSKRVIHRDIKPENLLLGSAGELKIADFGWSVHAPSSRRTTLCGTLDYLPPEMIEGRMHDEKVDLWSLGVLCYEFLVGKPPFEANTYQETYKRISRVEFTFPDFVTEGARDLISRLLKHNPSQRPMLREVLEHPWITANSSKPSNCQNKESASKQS

[2] = target: Aurora kinase B (Homo sapiens) (UniProt Q96GD4); conditions: at 0.1 µM
[3] = target: Aurora kinase B (Homo sapiens) (UniProt Q96GD4); conditions: at 1 µM
[4] = target: T2, Aurora kinase C (Homo sapiens) (UniProt Q9UQB9); conditions: at 0.1 µM
T2 sequence (whole entry): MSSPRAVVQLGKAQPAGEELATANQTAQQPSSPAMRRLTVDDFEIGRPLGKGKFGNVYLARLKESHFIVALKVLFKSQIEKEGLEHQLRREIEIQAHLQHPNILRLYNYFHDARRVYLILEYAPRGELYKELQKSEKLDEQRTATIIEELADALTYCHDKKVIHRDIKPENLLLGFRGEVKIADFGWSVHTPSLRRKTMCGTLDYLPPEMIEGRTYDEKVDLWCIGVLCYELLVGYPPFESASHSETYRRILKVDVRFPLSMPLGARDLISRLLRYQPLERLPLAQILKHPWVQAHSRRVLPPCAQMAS

[5] = target: T2, Aurora kinase C (Homo sapiens); conditions: at 1 µM
[6] = target: Serine/threonine-protein kinase 10 (Homo sapiens) (UniProt O94804); conditions: at 0.1 µM
[7] = target: Serine/threonine-protein kinase 10 (Homo sapiens) (UniProt O94804); conditions: at 1 µM
[8] = target: T3, Mitogen-activated protein kinase kinase kinase kinase 2 (Homo sapiens) (UniProt Q12851); conditions: at 0.1 µM
T3 sequence (whole entry): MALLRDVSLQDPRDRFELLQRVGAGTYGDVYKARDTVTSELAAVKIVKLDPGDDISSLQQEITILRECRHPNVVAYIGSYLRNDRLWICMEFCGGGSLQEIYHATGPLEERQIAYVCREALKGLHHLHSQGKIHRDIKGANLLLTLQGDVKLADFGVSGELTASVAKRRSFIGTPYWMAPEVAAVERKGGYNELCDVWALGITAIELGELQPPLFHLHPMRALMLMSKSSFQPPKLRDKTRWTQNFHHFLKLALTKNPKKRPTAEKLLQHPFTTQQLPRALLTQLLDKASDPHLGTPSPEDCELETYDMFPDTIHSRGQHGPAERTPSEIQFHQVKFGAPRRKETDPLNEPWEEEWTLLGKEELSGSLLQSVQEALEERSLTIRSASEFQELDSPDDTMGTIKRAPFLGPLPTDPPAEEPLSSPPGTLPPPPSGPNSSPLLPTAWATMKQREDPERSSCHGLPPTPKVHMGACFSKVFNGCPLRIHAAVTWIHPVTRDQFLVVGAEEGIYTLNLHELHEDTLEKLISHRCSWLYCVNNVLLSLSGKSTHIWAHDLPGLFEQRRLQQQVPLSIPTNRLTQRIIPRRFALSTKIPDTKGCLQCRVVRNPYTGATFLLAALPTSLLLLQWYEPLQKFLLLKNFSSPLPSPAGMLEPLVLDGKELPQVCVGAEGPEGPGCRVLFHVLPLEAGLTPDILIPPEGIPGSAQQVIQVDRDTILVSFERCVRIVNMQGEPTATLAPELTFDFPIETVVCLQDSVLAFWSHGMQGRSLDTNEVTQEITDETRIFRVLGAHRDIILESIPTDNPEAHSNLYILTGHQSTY

[9] = target: T3, Mitogen-activated protein kinase kinase kinase kinase 2 (Homo sapiens); conditions: at 1 µM
[10] = target: Mitogen-activated protein kinase kinase kinase kinase 4 (Homo sapiens) (UniProt O95819); conditions: at 0.1 µM
[11] = target: Mitogen-activated protein kinase kinase kinase kinase 4 (Homo sapiens) (UniProt O95819); conditions: at 1 µM
[12] = target: Dual specificity mitogen-activated protein kinase kinase 1 (Homo sapiens) (UniProt Q02750); conditions: at 0.1 µM
[13] = target: Dual specificity mitogen-activated protein kinase kinase 1 (Homo sapiens) (UniProt Q02750); conditions: at 1 µM
[14] = target: Misshapen-like kinase 1 (Homo sapiens) (UniProt Q8N4C8); conditions: at 0.1 µM
[15] = target: Misshapen-like kinase 1 (Homo sapiens) (UniProt Q8N4C8); conditions: at 1 µM
[16] = target: T4, Serine/threonine-protein kinase 4 (Homo sapiens) (UniProt Q13043); conditions: at 0.1 µM
T4 sequence (whole entry): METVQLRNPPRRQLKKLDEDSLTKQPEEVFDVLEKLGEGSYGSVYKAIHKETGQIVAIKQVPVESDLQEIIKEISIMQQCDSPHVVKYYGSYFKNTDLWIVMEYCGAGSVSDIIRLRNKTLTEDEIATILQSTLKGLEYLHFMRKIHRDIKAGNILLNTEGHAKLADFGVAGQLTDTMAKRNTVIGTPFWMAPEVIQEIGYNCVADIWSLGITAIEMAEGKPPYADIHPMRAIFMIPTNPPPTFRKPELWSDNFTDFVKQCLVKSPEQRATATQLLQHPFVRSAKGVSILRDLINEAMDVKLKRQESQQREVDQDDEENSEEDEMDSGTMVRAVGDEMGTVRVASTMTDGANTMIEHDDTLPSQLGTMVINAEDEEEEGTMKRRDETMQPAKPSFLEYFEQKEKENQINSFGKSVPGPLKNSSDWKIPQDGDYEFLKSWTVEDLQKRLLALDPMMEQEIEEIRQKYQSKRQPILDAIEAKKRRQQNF

[17] = target: T4, Serine/threonine-protein kinase 4 (Homo sapiens); conditions: at 1 µM
[18] = target: T5, Serine/threonine-protein kinase 3 (Homo sapiens) (UniProt Q13188); conditions: at 0.1 µM
T5 sequence (whole entry): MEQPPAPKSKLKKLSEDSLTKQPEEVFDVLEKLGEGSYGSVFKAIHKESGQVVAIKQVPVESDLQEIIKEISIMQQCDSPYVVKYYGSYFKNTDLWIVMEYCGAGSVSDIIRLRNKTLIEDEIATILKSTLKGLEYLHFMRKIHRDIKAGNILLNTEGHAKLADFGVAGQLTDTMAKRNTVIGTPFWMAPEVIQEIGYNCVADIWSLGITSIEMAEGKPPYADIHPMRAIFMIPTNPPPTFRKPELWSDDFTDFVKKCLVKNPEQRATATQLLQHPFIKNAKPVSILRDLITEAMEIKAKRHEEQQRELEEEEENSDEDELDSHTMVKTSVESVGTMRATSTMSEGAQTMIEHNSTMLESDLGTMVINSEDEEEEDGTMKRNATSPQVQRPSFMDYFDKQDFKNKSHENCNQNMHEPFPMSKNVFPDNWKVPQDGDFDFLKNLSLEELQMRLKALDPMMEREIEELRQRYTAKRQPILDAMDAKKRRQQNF

[19] = target: T5, Serine/threonine-protein kinase 3 (Homo sapiens); conditions: at 1 µM
[20] = target: Serine/threonine-protein kinase 26 (Homo sapiens) (UniProt Q9P289); conditions: at 0.1 µM
Serine/threonine-protein kinase 26 (Homo sapiens), sequence (Q9P289 2-416 limits assumed): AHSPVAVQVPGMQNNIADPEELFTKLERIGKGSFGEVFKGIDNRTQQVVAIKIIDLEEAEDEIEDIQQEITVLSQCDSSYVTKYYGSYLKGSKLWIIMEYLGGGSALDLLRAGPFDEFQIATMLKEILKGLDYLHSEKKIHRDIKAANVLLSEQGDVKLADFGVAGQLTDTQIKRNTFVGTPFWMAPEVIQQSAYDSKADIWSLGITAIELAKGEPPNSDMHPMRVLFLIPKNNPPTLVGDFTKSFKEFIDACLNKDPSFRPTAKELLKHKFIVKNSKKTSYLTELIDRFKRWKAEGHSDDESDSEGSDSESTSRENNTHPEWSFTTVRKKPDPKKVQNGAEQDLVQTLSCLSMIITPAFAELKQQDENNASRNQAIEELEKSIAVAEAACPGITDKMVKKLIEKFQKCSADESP

Serine/threonine-protein kinase 10 (Homo sapiens), sequence (O94804 whole entry, looked up): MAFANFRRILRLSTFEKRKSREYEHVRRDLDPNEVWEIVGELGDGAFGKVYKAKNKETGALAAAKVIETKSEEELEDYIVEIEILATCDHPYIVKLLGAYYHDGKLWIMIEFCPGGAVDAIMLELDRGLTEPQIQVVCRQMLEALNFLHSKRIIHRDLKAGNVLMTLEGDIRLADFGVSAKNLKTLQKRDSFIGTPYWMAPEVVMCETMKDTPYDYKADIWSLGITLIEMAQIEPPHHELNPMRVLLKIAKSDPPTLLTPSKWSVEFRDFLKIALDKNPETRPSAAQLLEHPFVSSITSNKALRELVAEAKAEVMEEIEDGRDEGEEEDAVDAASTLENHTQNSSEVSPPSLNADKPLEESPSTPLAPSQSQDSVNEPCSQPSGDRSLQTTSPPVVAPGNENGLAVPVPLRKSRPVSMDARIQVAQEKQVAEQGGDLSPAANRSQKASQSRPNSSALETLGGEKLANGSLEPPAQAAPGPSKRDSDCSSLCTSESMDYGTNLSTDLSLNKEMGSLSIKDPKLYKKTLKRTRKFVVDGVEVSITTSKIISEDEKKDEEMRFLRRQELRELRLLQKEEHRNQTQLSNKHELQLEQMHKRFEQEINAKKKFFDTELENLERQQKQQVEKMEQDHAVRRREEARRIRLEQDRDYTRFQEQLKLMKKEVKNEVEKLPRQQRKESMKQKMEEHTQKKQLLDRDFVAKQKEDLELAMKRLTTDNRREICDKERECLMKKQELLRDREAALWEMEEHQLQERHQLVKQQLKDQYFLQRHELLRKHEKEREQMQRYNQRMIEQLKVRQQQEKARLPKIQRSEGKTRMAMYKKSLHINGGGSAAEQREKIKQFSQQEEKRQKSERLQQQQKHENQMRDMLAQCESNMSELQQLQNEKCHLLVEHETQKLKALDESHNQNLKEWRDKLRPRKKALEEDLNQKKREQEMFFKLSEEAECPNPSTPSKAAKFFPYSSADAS
Misshapen-like kinase 1 (Homo sapiens), sequence (Q8N4C8 whole entry, looked up): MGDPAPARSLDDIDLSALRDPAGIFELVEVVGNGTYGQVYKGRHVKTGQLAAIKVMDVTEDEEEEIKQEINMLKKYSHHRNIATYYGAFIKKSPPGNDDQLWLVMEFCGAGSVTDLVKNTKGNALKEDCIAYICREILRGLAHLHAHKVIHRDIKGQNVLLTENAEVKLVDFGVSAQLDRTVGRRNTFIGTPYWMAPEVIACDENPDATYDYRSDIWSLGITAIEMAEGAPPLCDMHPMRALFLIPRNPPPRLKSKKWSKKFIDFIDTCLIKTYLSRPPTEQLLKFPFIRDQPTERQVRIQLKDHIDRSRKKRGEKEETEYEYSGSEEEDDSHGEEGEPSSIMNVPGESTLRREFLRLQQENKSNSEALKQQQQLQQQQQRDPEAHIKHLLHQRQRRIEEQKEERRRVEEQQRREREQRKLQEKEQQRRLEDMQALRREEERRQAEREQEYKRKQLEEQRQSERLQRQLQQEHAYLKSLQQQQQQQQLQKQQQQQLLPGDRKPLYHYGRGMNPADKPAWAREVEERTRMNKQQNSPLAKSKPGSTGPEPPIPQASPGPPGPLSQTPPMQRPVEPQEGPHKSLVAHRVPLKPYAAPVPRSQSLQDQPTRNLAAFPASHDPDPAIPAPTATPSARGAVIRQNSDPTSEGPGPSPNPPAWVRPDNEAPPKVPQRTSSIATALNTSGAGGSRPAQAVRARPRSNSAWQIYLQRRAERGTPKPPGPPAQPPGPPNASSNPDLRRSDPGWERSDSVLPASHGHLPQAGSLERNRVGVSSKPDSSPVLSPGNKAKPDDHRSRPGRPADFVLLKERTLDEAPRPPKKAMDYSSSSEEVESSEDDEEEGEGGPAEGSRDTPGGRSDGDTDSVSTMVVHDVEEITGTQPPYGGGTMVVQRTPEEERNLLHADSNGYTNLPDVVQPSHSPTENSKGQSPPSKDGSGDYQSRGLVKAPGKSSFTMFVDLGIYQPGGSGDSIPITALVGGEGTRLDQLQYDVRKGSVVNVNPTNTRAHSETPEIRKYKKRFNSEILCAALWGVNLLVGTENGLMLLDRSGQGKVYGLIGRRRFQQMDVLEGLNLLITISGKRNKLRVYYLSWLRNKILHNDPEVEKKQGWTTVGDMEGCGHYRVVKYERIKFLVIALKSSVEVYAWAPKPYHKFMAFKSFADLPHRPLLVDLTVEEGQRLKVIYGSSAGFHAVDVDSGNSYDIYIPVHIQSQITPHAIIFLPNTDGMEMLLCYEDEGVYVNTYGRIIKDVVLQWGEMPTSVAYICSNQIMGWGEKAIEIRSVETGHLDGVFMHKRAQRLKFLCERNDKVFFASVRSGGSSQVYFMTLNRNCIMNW
Dual specificity mitogen-activated protein kinase kinase 1 (Homo sapiens), sequence (Q02750 whole entry): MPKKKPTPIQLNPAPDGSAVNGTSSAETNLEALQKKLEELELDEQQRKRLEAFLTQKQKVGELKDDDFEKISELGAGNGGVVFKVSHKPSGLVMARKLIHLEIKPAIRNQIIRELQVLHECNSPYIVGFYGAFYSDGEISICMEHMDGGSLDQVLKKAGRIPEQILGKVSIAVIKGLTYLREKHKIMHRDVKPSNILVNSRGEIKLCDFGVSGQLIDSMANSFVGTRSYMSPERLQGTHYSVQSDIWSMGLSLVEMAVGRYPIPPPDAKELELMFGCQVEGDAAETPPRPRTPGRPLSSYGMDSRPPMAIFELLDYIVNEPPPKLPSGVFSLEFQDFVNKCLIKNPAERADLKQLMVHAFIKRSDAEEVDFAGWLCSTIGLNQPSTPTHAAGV
Aurora kinase B (Homo sapiens), sequence (Q96GD4 whole entry): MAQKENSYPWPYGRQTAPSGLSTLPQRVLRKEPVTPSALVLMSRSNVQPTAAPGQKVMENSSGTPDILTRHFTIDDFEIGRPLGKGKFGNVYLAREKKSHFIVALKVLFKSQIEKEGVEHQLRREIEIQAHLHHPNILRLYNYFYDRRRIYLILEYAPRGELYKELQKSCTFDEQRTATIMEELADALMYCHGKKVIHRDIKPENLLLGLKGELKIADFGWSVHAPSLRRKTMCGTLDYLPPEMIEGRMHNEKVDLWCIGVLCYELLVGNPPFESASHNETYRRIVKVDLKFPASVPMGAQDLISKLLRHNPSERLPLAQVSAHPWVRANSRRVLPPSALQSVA
Mitogen-activated protein kinase kinase kinase kinase 4 (Homo sapiens), sequence (O95819 2-1239 limits assumed): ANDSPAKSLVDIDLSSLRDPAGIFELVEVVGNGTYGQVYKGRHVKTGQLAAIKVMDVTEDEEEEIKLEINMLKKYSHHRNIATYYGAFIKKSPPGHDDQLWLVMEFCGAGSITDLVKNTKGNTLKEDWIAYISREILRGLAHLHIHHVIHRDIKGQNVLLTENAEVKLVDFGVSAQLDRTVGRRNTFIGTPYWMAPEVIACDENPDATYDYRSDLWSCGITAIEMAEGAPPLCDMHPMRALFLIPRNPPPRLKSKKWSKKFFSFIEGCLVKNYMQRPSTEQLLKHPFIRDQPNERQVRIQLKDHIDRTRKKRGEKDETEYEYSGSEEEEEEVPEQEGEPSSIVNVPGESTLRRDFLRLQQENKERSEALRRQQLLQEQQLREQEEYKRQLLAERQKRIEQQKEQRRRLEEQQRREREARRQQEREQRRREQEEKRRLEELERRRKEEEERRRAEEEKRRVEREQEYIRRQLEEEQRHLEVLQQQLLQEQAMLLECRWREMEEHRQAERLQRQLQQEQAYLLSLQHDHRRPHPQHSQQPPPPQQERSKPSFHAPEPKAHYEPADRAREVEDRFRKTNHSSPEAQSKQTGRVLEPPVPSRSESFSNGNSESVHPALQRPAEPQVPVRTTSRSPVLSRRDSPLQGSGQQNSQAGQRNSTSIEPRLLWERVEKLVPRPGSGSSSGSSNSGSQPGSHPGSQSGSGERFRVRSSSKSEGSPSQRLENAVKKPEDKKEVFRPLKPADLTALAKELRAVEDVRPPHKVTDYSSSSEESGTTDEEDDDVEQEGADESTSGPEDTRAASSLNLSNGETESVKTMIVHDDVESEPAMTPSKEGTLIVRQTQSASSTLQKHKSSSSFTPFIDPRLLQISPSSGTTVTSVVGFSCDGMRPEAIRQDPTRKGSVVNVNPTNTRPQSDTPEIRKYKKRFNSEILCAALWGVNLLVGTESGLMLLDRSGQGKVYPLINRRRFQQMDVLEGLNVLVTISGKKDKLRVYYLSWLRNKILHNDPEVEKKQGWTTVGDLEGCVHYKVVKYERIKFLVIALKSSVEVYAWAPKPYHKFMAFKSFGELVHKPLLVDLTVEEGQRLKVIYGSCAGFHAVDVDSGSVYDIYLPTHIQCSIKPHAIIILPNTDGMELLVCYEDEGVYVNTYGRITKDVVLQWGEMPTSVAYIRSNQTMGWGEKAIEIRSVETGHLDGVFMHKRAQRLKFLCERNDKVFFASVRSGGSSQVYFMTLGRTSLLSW

Structure (SMILES) | inhibition [1] | inhibition [2] | inhibition [3] | inhibition [4] | inhibition [5] | inhibition [6] | inhibition [7] | inhibition [8] | inhibition [9] | inhibition [10] | inhibition [11] | inhibition [12] | inhibition [13] | inhibition [14] | inhibition [15] | inhibition [16] | inhibition [17] | inhibition [18] | inhibition [19] | inhibition [20]
CNC(=O)c1cncc(/C=C/c2c(Cl)cccc2Cl)c1 | 0.47% | -2.93% | 2.43% | -4.44% | 0.68% | 6.82% | 10.6% | 1.03% | 2.47% | 8.94% | 23% | 1.66% | 1.76% | 7.96% | 19.3% | 3.04% | 7.53% | 4.32% | 8.47% | -1.2%
COC(=O)Nc1nc2cc(Oc3ccc(NC(=O)Nc4cccc(C(=O)O)c4)cc3)ccc2[nH]1 | 12.8% | -1.26% | 9.37% | 0.03% | 37.7% | 0.65% | 7.1% | 0.68% | 1.11% | 0.99% | 5.9% | 0.36% | 0.97% | 1.59% | 4.38% | 7.79% | 11.2% | 7.55% | 10.9% | 1.75%
CN(C)c1cc2c(Nc3ccc4nc(Cc5ccccc5)[nH]c4c3)ncnc2cn1 | 11.5% | 6.09% | 27.4% | 5.94% | 40.3% | 6.78% | 14.4% | 1.35% | 2.07% | 7.88% | 9.42% | 6.17% | 5.42% | 8.81% | 9.2% | 4.35% | 3.57% | 4.95% | 2.18% | -1.17%
O=C1NC(=O)C(c2cccc(Cl)c2)=C1Nc1ccc(O)c(Cl)c1 | 11.1% | 1.17% | 6.09% | 1.02% | 13.1% | 6.26% | 46.3% | 4% | 21.3% | 1.83% | 7.19% | 0.81% | 7.65% | 2.81% | 7.79% | 33.6% | 75.2% | 24.3% | 66.8% | 1.93%
CCc1cccc(NC(=O)Nc2ccc(Oc3ccc4nc(NC(=O)OC)[nH]c4c3)cc2)c1 | 8.38% | 7.89% | 15.6% | 10.3% | 37.5% | 46.8% | 57.8% | 1.82% | 5.21% | 1.49% | 3.37% | 1.28% | 1.44% | 3.46% | 3.01% | 3.69% | 8.88% | 5.1% | 4.89% | 2.48%
Nc1nc(-c2ccc3c(c2)C(=Cc2cc(Br)c(O)c(Br)c2)C(=O)N3)cs1 | 29.2% | 1.57% | 6.47% | -0.77% | 9.45% | 2.74% | 6.29% | 1.39% | 5.61% | 24.6% | 75.3% | -1.03% | -1.25% | 10.2% | 56.9% | -2.22% | 9.55% | -2.3% | 12.2% | 0.73%
c1cnn2ncc(-c3ccnc(Nc4ccc5c(c4)OCCO5)n3)c2c1 | 85.5% | 14.4% | 65.2% | 18.8% | 96.8% | 5.98% | 23.8% | 13.6% | 56.5% | 11.3% | 51.5% | 7.35% | 27.8% | 9.95% | 40.4% | 7.88% | 19.1% | 7.54% | 16.1% | -1.31%
